According to PubChem BioAssay (NCATS):
Records with an inconclusive call do not appear. Active and inactive are the calls of the source. Calls come from the whole dose curve; as a rule, active = well fitted curve in the direction sought with a large enough effect; inconclusive = small, poorly fitted or top-dose-only effect, or another doubt; inactive = no such curve, though single readings can be large; an effect the other way counts as inactive or inconclusive.

Key:
[1] = biological target: Aldehyde dehydrogenase, mitochondrial (Homo sapiens) (UniProt P05091); assay: qHTS for Inhibitors of the Aldehyde Dehydrogenase Family (ALDH2) Primary screen (AID 2061308); details: ALDH2 enzyme inhibition qHTS, 1536-well; series mostly up to 56 µM; note: nearly all actives have a fitted effect of over 55% in size
[2] = biological target: Retinaldehyde dehydrogenase 3 (Homo sapiens) (UniProt P47895); assay: qHTS for Inhibitors of the Aldehyde Dehydrogenase Family (ALDH1A3) Primary screen (AID 2061315); details: ALDH inhibition qHTS; series mostly up to 56 µM
[3] = BET inhibitor-based combinations targeting novel dependencies in MECOM-rearranged (r) AML: SET-2 cell line (AID 2202231); details: SET-2 AML cells viability, CellTiter-Glo luminescence, 48 h; viability: stronger effect = lower value, concentration not given here; note: potency is the fitted concentration of half-maximal effect; nearly all actives have a fitted effect of over 35% in size
Procedure, shortened: (§1)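 Each compound was tested at eleven concentrations on cells seeded at 500/well. After two days' incubation, ATP-based luminescence reported viability; responses relative to DMSO and blank wells yielded AUC and cell-line-centred Z-AUC.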

[4] = BET inhibitor-based combinations targeting novel dependencies in MECOM-rearranged (r) AML: OCI-AML3 cell line (AID 2202232); details: CellTiter-Glo luminescence, 48 h; Potency: OCI-AML3 viability; series mostly up to 46 µM; note: potency is the fitted concentration of half-maximal effect; nearly all actives have a fitted effect of over 35% in size
Procedure, shortened: as §1

[5] = BET inhibitor-based combinations targeting novel dependencies in MECOM-rearranged (r) AML: MV-4-11 cell line (AID 2202233); details: MV-4-11 AML viability, CellTiter-Glo luminescence, 48 h; series mostly up to 46 µM; note: potency is the fitted concentration of half-maximal effect; nearly all actives have a fitted effect of over 45% in size
Procedure, shortened: (§2)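 First, 500 cells per well were seeded; next, drugs were pinned as 11-point doses; then plates sat 48 hr in the incubator; finally CellTiter-Glo was added and luminescence read, with AUC and Z-AUC computed.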

[6] = BET inhibitor-based combinations targeting novel dependencies in MECOM-rearranged (r) AML: HNT-34 cell line (AID 2202234); details: HNT-34 AML viability, CellTiter-Glo luminescence, 48 h; series mostly up to 46 µM; note: potency is the fitted concentration of half-maximal effect; nearly all actives have a fitted effect of over 35% in size
Procedure, shortened: as §2

[7] = BET inhibitor-based combinations targeting novel dependencies in MECOM-rearranged (r) AML: UCSD-AML1 cell line (AID 2202235); details: UCSD-AML1 AML cells viability, CellTiter-Glo, 48 h; series mostly up to 46 µM; note: potency is the fitted concentration of half-maximal effect; nearly all actives have a fitted effect of over 40% in size
Procedure, shortened: as §2

[8] = BET inhibitor-based combinations targeting novel dependencies in MECOM-rearranged (r) AML: AML-191 cell line (AID 2202236; note: potency is the fitted concentration of half-maximal effect; nearly all actives have a fitted effect of over 35% in size); details: AML-191 viability, CellTiter-Glo luminescence, 48 h; series mostly up to 46 µM
Procedure, shortened: as §1

[9] = BET inhibitor-based combinations targeting novel dependencies in MECOM-rearranged (r) AML: AML-194 cell line (AID 2202237; note: potency is the fitted concentration of half-maximal effect; nearly all actives have a fitted effect of over 40% in size); details: AML-194 (MECOM-r AML) viability, CellTiter-Glo, 48 h; series mostly up to 46 µM
Procedure, shortened: as §1

[10] = biological target: Aldehyde dehydrogenase 1A1 (Homo sapiens) (UniProt P00352); assay: qHTS for Inhibitors of the Aldehyde Dehydrogenase Family (ALDH1A1) Confirmatory screens (AID 2061316); details: ALDH inhibition qHTS; series mostly up to 47.3 µM; note: potency is the fitted concentration of half-maximal effect; nearly all actives have a fitted effect of over 65% in size

| SMILES | Potency [1] | Potency [2] | Potency [3] | Potency [4] | Potency [5] | Potency [6] | Potency [7] | Potency [8] | Potency [9] | Potency [10] |
| --- | --- | --- | --- | --- | --- | --- | --- | --- | --- | --- |
| CCn1cc(-c2ccnc3[nH]c(-c4cccc(CN(C)C)c4)cc23)c(-c2ccc(NC(=O)N(C)C)cc2)n1 | inactive | inactive | 16.6 µM (active) | 8.33 µM (active) | 0.186 µM (active) | 3.32 µM (active) | 4.17 µM (active) | 5.25 µM (active) | 5.9 µM (active) | – |
| CCN1CCN(Cc2ccc(NC(=O)c3ccc(C)c(/C=C/c4cnc5[nH]ccc5c4OC)c3)cc2C(F)(F)F)CC1 | inactive | inactive | 5.9 µM (active) | 5.25 µM (active) | 0.186 µM (active) | 0.209 µM (active) | 2.95 µM (active) | 2.95 µM (active) | 2.95 µM (active) | – |
| CNS(=O)(=O)c1ccc2c(c1)/C(=C/c1[nH]c3c(c1CCCN1CCN(C)CC1)CCCC3)C(=O)N2 | inactive | inactive | 18.6 µM (active) | 18.6 µM (active) | 1.18 µM (active) | 20.9 µM (active) | – | 14.8 µM (active) | 13.2 µM (active) | – |
| CCC(=O)Nc1cccc(Oc2nc(Nc3ccc(N4CCN(C)CC4)cc3OC)ncc2Cl)c1 | inactive | inactive | 20.9 µM (active) | 14.8 µM (active) | 7.42 µM (active) | 11.8 µM (active) | – | 18.6 µM (active) | – | – |
| O=C(O)C1(Cc2cccc(Nc3nccs3)n2)CCC(Oc2cccc(Cl)c2F)CC1 (configuration not stated) | inactive | inactive | 1.66 µM (active) | 0.662 µM (active) | 1.32 µM (active) | 0.468 µM (active) | – | – | – | – |
| O=C1Nc2ccccc2/C1=C/c1cc(Cl)c(O)c(Cl)c1 | inactive | inactive | – | – | – | – | – | – | – | 17.9 µM (active) |
